A selection: hits, their analogues and other compounds. The true share with any hit is near 8.8%.
HT1080 IDH1KD tx: qHTS for induction of synthetic lethality in tumor cells producing 2HG: qHTS for the HT-1080-IDH1KD cell line | Potency, µM (highest dose often 46.1 µM), for inactives: at the top dose activity, negative = toxicity, hits mostly cytotoxic | actives 2% (n = 360,000) | AID 686971, 2013 | HT-1080 IDH1 knockdown viability, ATP luminescence, 48 h;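 note: potency is the fitted concentration of half-maximal effect; 0% = DMSO wells and -100% = cell-free medium wells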
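Assay cells: HT-1080 with IDH1 knockdown, 750 per well, RPMI/5% FBS. Exposure: 48 h at 37 °C following 2 h pre-incubation. Read: CellTiter-Glo luminescence; fitted concentration-response, curve class assigned.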
KB-3-1 cytotox: qHTS assay for MDR1-selective chemotherapeutics: Primary screen using the parental adenocarcinoma cell KB-3-1; KB-3-1 viability, CellTiter-Glo ATP luminescence, 72 h; Potency, µM (highest dose often 46.1 µM), most hits filed as cytotoxic; actives 1.4% (n = 400,000); note: potency is the fitted concentration of half-maximal effect; nearly all actives have a fitted effect of over 60% in size
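Viability of parental KB-3-1 cells, measured by CellTiter-Glo luminescence, followed a 72 h incubation at 37 °C with pinned compounds in phenol-red-free DMEM containing 10% FBS.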
IL-1B inflam inh: qHTS for Inhibitors of Inflammasome Signaling: IL-1-beta AlphaLISA Primary Screen. THP-1 LPS/ATP IL-1B secretion, AlphaLISA, 16 h; hits give low values. activity change, % at 57.5 µM. actives 4.7% (n = 360,000); in the data active = activity change below about -50%; inconclusive = mostly about -30% to -49%
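THP-1 cells pretreated 1 hr with compounds (up to 57.5 uM final), then stimulated with LPS (250 ng/mL final) plus ATP (1.25 mM final); secreted IL-1B measured by AlphaLISA after 16 hr, decreased signal indicating inhibition.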
KB-V1 cytotox: qHTS assay for MDR1-selective chemotherapeutics: Primary screen using the drug-selected MDR subline cells KB-V1 | AID 1347076, 2019 | actives 3.4% (n = 400,000) | KB-V1 MDR cells viability, CellTiter-Glo, 72 h | Potency, µM (titrated, usually from 46.1 µM), actives largely listed as cytotoxic; note: potency is the fitted concentration of half-maximal effect; nearly all actives have a fitted effect of over 60% in size
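KB-V1 cells (P-gp-expressing MDR subline of KB-3-1) in phenol-red-free DMEM with 10% FBS were exposed to library compounds over a concentration series for 72 h at 37 degrees C. Viability read by CellTiter-Glo luminescence; concentration-effect curves fitted after normalization.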
HT1080NT lethal: qHTS for induction of synthetic lethality in tumor cells producing 2HG: qHTS for the HT-1080-NT fibrosarcoma cell line; HT-1080-NT fibrosarcoma viability, CellTiter-Glo ATP luminescence, 48 h; Potency, µM (highest dose often 46.1 µM), for the others: at the highest dose activity, negative = less viability, hits mostly cytotoxic; actives 1.6% (n = 360,000); AID 686970, 2013;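 note: NT is the 2HG producing partner of a matched IDH1 knockdown line; potency is the fitted concentration of half-maximal effect; 0% = DMSO-treated cells and -100% = media-only wells without cells; nearly all actives have a fitted effect of over 55% in size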
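750 cells/well, RPMI + 5% FBS; 2 h settle, compound pin-transfer, 48 h at 37 degrees C. CellTiter-Glo 10 min RT, luminescence. Normalized to DMSO and media-only wells.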
Numbers without * were called inactive; i = inactive; u = inconclusive; x = no result shown; [ ] = another dose, or the depositor's remark. Unless noted, calls come from the whole dose curve; as a rule, active = well fitted curve in the direction sought with a large enough effect; inconclusive = small, poorly fitted or top-dose-only effect, or another doubt; inactive = no such curve, though single readings can be large; an effect the other way counts as inactive or inconclusive. Unless noted, % is set by controls: 0 for no effect and ±100 for the full control effect.

SMILES	HT1080 IDH1KD tx	KB-3-1 cytotox	IL-1B inflam inh	KB-V1 cytotox	HT1080NT lethal
CCN(C(=O)c1cc2cc(Br)cc(OC)c2oc1=O)c1ccccc1	x	i	x	i	x
CCOC(=O)CSc1cc(-c2ccccc2)nc2ncnn12	18µM*	i	x	i	u
CCc1cccc(NC(=O)CCCCCC2NC(=O)NC2C)c1 (configuration not stated)	-7%	i	-109*	i	1%
O=S(=O)(c1ccc(NC(=S)NN=Cc2ccccc2O)cc1)N1CCCCC1	u	i	u	7.3µM*	-11%
S=C(NC1CC1)N1CCc2ccccc2C1	0%	i	24	i	6%
COc1ccc(C(=O)c2c(C(F)(F)F)oc3c2C(=O)c2ccccc2C3=O)cc1	6.5µM*	u	u	u	7.3µM*
COc1ccccc1N(CC(O)COc1ccccc1)S(=O)(=O)c1ccccc1 (configuration not stated)	9%	i	0	13µM*	8%
CN(C)c1nc(=NCc2ccco2)ss1	-6%	i	-89*	i	-3%
COc1cccc(CNCCc2c[nH]c3ccccc23)c1OCc1ccc(F)cc1	u	u	-62*	16µM*	21µM*
O=[N+]([O-])c1ccc(NN=Cc2ccc(O)cc2O)nc1	3.3µM*	u	88	u	u
Cc1ccccc1CN1CCC(CNC(=O)C2CCCN(c3ncnc4c3nc3n4CCCCC3)C2)CC1 (configuration not stated)	u	i	-86*	u	u
COc1cc(/C=N/Nc2ncc(C(F)(F)F)cc2Cl)cc(OC)c1O	0%	u	-10	21µM*	3%
O=[N+]([O-])c1ccccc1S(=O)(=O)N/C(=N/S(=O)(=O)c1ccccc1)c1ccccc1	12%	i	29	i	7%
CCOc1ccc(C2=CSC3=NCCN23)cc1Cl	-14%	i	-16	i	-10%
O=C(N/N=C\C=C\c1ccc([N+](=O)[O-])o1)c1cccs1	13µM*	i	u	i	u
N/C(=N\c1nnc(-c2ccncc2)s1)Nc1ccc(Cl)c(Cl)c1	x	i	x	i	x
COC(=O)C(CCSC)NC(=O)c1cc2c(n(-c3ccccc3)c1=O)CC(C)(C)CC2=O (configuration not stated)	1%	i	-4	i	13%
COC(=O)c1ccc(Cl)cc1NC(=O)N1CC=C(c2c[nH]c3ccccc23)CC1	x	i	x	i	x
NC(=O)CC1C(=O)N(c2ccccc2)C(=S)N1NC(=O)c1ccccc1 (configuration not stated)	17%	i	-11	i	16%
CCCS/C(N)=N/N=C/c1cc(C)ccc1O	u	i	-51*	u	-28%
COc1ccc2c(c1)[nH]c1c(=O)n(CCC3=CCCCC3)cnc12	11%	i	-4	i	10%
CCCC(=O)Nc1ccc(C(=O)Nc2ccc([N+](=O)[O-])cc2OC)cc1	1%	i	-15	i	-11%
Cc1cc(C(=O)COc2ccc(-c3nnco3)cc2)c(C)n1Cc1ccccc1	u	16µM*	u	2.9µM*	u
Cc1ccc(Cl)cc1N1CCN(C(=O)Cn2ccc3ccccc3c2=O)CC1	u	i	-66*	u	0%
COc1ccc(CCNc2nc(-c3ccncc3)cs2)cc1OC	-20%	i	-21	u	-14%
SMILES	HT1080 IDH1KD tx	KB-3-1 cytotox	IL-1B inflam inh	KB-V1 cytotox	HT1080NT lethal
CCOC(=O)C1=C(N)n2c(s/c(=C\c3ccco3)c2=O)=C(C(=O)OC(C)C)C1c1ccco1 (configuration not stated)	-9%	i	-8	i	13%
FC(F)Sc1ccc(NC(=S)NCc2ccccc2)cc1	21µM*	i	-92*	u	u
O=C(/C=C/c1ccccc1Cl)Nc1cccc([S+](=O)([O-])Nc2ccccc2F)c1	x	u	x	i	x
O=S(=O)(c1ccc(Cl)c(NC(=S)N/N=C/c2ccc(O)cc2)c1)N1CCOCC1	-15%	u	-20	21µM*	-21%
Cc1ccc(NC(=O)c2ncn(CCCN3CCN(Cc4cccc5ccccc45)CC3)n2)cc1C	u	i	-52*	i	u
Cn1cc([N+](=O)[O-])c(C(=O)Nc2ccc(C3CCCCC3)cc2)n1	u	u	x	u	23µM*
Cc1nc2ccccc2c(=O)n1-c1ccc(F)c(NS(=O)(=O)c2ccccc2F)c1	13%	i	-6	i	11%
CCn1c(COc2ccccc2C)nnc1SCC(=O)OC	11%	i	8	i	11%
Clc1ccc(OCc2nnc(SCc3nc4ccccc4[nH]3)n2Cc2ccco2)cc1	-16%	u	197	5.8µM*	-4%
CC1CC(C)CN(C(=O)CSc2ncnc3sccc23)C1 (configuration not stated)	-5%	i	-15	21µM*	0%
CC(C)CNC(=S)N1CCN(c2nc(-c3ccc(Cl)cc3)cs2)CC1	u	u	-69*	i	u
CCc1ccc(CNC(=O)C2CC(=O)N(C3CCCC3)C2)cc1 (configuration not stated)	0%	i	10	i	0%
CCOc1cc2[nH]c(=O)n(CCCC(=O)N3CCN(c4ccc(OC)cc4)CC3)c(=O)c2cc1OCC	x	i	x	i	x
CCOC(=O)Cc1csc(NC(=O)CSc2nc(C)cc(C)n2)n1	13%	i	42	i	4%
